From the supplement of paper PMC12024529

system: HEK293 WT BDD-FVIII-Gluc; assay: secreted FVIII-Gluc luciferase Z-score vs DMSO control; higher = more FVIII-Gluc secretion; conditions: 5 µM
Procedure: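 Natural plant-compound library (480 compounds, ST catalogue IDs) screened on HEK293 cells stably expressing WT BDD-FVIII-Gaussia luciferase fusion at 5 µM. Secreted Gluc activity in the medium is given as a Z-score relative to DMSO controls.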

SMILES	secreted FVIII-Gluc luciferase Z-score
OC1CCC2Cc3ccccc3N=C12 (stereo not given)	-0.361
CC(=O)[C@H]1CC[C@H]2[C@@H]3CCC4=CC(=O)CC[C@]4(C)[C@H]3CC[C@]12C	0.00749
O=c1ccn([C@H]2C[C@H](O)[C@@H](CO)O2)c(=O)[nH]1	0.515
O=c1c(O)c(-c2cccc(O)c2)oc2ccccc12	-0.392
C=C1CCC2C(C)(CC[C@@H](O)C2(C)C)C1COc1ccc2ccc(=O)oc2c1 (stereo not given in full)	0.344
CCn1nc(C(=O)O)c(=O)c2cc3c(cc21)OCO3	-1.17
COc1cc2c3cc1Oc1c(OC)c(OC)cc4c1[C@@H](Cc1ccc(O)c(c1)Oc1ccc(cc1)C[C@@H]3N(C)CC2)N(C)CC4	0.165
COc1cn(C2OC(CO)C(O)C2O)c(=O)[nH]c1=O (stereo not given)	-0.271
COc1cc(/C=C/C(=O)N2CCCCC2=O)cc(OC)c1OC	1.28
OC[C@H]1O[C@@H](n2cnc3c(NCc4ccco4)ncnc32)[C@H](O)[C@@H]1O	-1.03
COc1cc2ccc(=O)oc2c(O)c1O	0.185
O=c1c(O)c(-c2ccc(O)cc2)oc2ccc(O)cc12	0.433
CC(=O)OC1CCC2(C)C3CCC4(C)C(CC5CCCCC54C(C)=O)C3CC(=O)C2(O)C1 (stereo not given)	0.153
Oc1cc2c(cc1O)[C@H]1c3ccc(O)c(O)c3OC[C@@]1(O)C2	0.368
Nc1ncnc2c1ncn2C1OC(COP(=O)(O)OP(=O)(O)OP(=O)(O)O)C(O)C1O (stereo not given)	0.477
CC(=O)OC1CCC2(C)C(=CCC3C2CC[C@]2(C)C(C(C)=O)CCC32)C1 (stereo not given in full)	0.0308
O=C1c2ccccc2C(=O)c2c1ccc(O)c2O	0.508
Nc1nc2c(ncn2[C@H]2C[C@H](O)[C@@H](COP(=O)(O)O)O2)c(=O)[nH]1	0.653
O=C1OC(C(O)CO)C(O)=C1O (stereo not given)	0.497
OCc1ccccc1O[C@@H]1O[C@H](CO)[C@@H](O)[C@H](O)[C@H]1O	0.752

SMILES	secreted FVIII-Gluc luciferase Z-score
Nc1ccn([C@@H]2O[C@H](CO)[C@@H](O)[C@H]2O)c(=O)n1	1.12
O=c1cnn(C2OC(CO)C(O)C2O)c(=O)[nH]1 (stereo not given)	-2.33
COc1cc(=O)n(C)c2c(OCC(O)C(C)(C)O)cccc12 (stereo not given)	-1.05
COc1ccc(CCN(C)CCCC(C#N)(c2ccc(OC)c(OC)c2)C(C)C)cc1OC (stereo not given)	0.188
COc1c(-c2ccccc2)oc2c(ccc3occc32)c1=O	0.489
O=C(O)/C=C/c1ccc(O)c(O)c1	-0.126
CC/C=C\C[C@H]1C(=O)CC[C@@H]1CC(=O)O	0.253
C[C@H](CCC(=O)O)[C@H]1CC[C@H]2[C@@H]3CC[C@@H]4C[C@H](O)CC[C@]4(C)[C@H]3CC[C@]12C	1.27
Cc1ccc2oc(-c3ccccc3)cc(=O)c2c1	0.845
Cc1cc(=O)cc2oc3cc(N)c(-c4c(C)cc(O)cc4O)c(C)c3nc1-2	-0.31
Nc1ccn([C@@H]2O[C@H](CO)[C@@H](OP(=O)(O)O)[C@H]2O)c(=O)n1	-0.278
O=c1cc(-c2cccc(O)c2)oc2cccc(O)c12	0.424
CN1C(CC(=O)c2ccccc2)CCC[C@H]1C[C@H](O)c1ccccc1 (stereo not given in full)	0.401
COc1ccccc1-c1cc(=O)c2cc(O)ccc2o1	0.281
COC1OC2COC(c3ccccc3)OC2C(O)C1O (stereo not given)	-1.04
COc1cccc(-c2oc3ccccc3c(=O)c2O)c1	0.776
Cc1c(C)c2c(c(C)c1OC(=O)CCC(=O)O)CC[C@@](C)(CCC[C@H](C)CCC[C@H](C)CCCC(C)C)O2	0.648
O=C1C[C@H](c2ccccc2)Oc2cc(O)cc(O)c21	0.533
O=c1cc(-c2ccccc2)oc2cc(O[C@@H]3O[C@H](CO)[C@@H](O)[C@H](O)[C@H]3O)c(O)c(O)c12	-0.188
COC(=O)[C@H]1[C@H]2C[C@H]3c4[nH]c5ccccc5c4CCN3C[C@@H]2CC[C@@H]1O	-1.15
